These results are taken from PubChem BioAssay AID651588 (Broad Institute, 2012).

Potency and affinity values are given separately. Calls of active or inactive are those of the source.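 How the source made its calls: active means compounds lowering reporter light with a fitted half-maximal concentration no more than twice the top tested dose; inconclusive means flat response with inhibition between 30 and 70%, or poor fit; inactive means rising signal, flat response, or weak potency.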

The nature of this test: TRPM1 promoter luciferase reporter signal decrease, dose response, MITF inhibitor project, cell-based, SK-MEL-5, dry powder, set 9 (AID 651588).

Take `Cc1ccc(NC2=CC(=O)c3ccccc3C2=O)cc1`: the molecule was called inactive.

For `O=C1C=C(Nc2ccccc2)C(=O)c2ccccc21`, the call was inactive.
